According to ChEMBL document CHEMBL1157539, “Thousands of chemical starting points for antimalarial lead identification” (Nature, 2010):

The compounds below were run on Plasmodium falciparum (assay: GSK_TCMDC: Inhibition of Plasmodium falciparum 3D7 in whole red blood cells, using parasite LDH activity as an index of growth. Test compounds present at 2uM).
Type: functional

Structure (SMILES) | Inhibition
CCOc1ccc(-c2nonc2NC(=O)c2ccc(OC(C)C)cc2)cc1OCC | 100%
O=[N+]([O-])c1ccc(Nc2nc(N/N=C/c3cc(Cl)cc(Cl)c3O)nc(Nc3ccccc3)n2)cc1 | 100%
Cc1cc(-c2ccc(NC(=O)N3CCc4cc(Br)c(N5CCN(C)CC5)cc43)cc2)ccc1C#N | 99%
Cc1sc2ncnc(Sc3nc4ccccc4[nH]3)c2c1C | 99%
COc1cccc2cc(C(=O)N[C@@H](CC(C)C)C(=O)N[C@H](C=NN3CC(=O)NC3=O)CC(C)C)oc12 | 86%
Cc1cc2ncn(-c3nccc(NCc4ccc(F)cc4)n3)c2cc1C.O=C(O)C(F)(F)F | 98%
O=C(O)C(F)(F)F.c1cc(CNC2CCCC2)cc(-c2ccc(CNc3ccc4ncccc4c3)cc2)c1 | 98%
Br.CC1(C)N=C(N)N=C(N)N1OCc1cccc2c1ccc1ccccc12 | 95%
CC(C)(C)c1ccc2[nH]c(-c3ccc(/C=C/C(=O)NC4CCN(Cc5ccccc5)CC4)cc3)nc2c1 | 100%
COc1ccc2nc(SC(C)C(=O)c3c[nH]c4ccccc34)[nH]c2c1 (centres undefined) | 100%
CCN(CC)CCN1C(=O)c2oc3ccc(Cl)cc3c(=O)c2C1c1ccc(SC)cc1 (centres undefined) | 98%
CC(O)C(C)(CO)NCc1ccc2c3c(cccc13)-c1ccccc1-2.Cl (centres undefined) | 95%
CSc1cccc(Nc2nc3ccc(S(=O)(=O)NCC(C)C)cc3n2C(C)C(C)C)c1 (centres undefined) | 93%
CCNC(=O)N[C@@H]1CN[C@@H](C#Cc2cc3c(Nc4ccc(OCc5cccc(F)c5)c(Cl)c4)ncnc3s2)C1 | 85%
